Data on 29 molecules can be found in PubChem BioAssay (NCATS).

Assay [1] concerns the target Cytochrome P450 3A7 (Homo sapiens) (UniProt P24462). Kind of assay: Cytochrome P450 family 3 subfamily A member 7 (CYP3A7) small molecule antagonists: luciferase biochemical qHTS assay (AID 1963596). Further: on the % scale 0 is the no-effect control and ±100 the full control effect; nearly all actives have a fitted effect of over 40% in size. The settings on record: P450-Glo CYP3A7 enzyme luminescence, 1 h; series mostly up to 57.4 µM. The method in brief:
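P450-Glo luminescent assay: CYP3A7 enzyme converts a proluciferin substrate to luciferin, detected by luciferase reagent; light proportional to activity. Compounds in DMSO preincubated 10 min with enzyme-substrate mix at room temperature, then NADPH regeneration added for 1 h.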

Assay [2] in a line: Viability qHTS for spleen associated tyrosine kinase inhibitor (SYKi) drug resistant MV4-11 cells (AID 1963824). Further: nearly all actives have a fitted effect of over 35% in size. Further: potency means the concentration at half of the fitted maximal effect. The settings on record: SYKi-resistant MV4-11 viability, CellTiter-Glo, 72 h; series mostly up to 45 µM. The method in brief:
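CellTiter-Glo luminescence, read 10 min after reagent addition, reports viability after a 72 hr compound exposure. Cells are an MV4-11 line made resistant to SYK inhibition, seeded at 500 per well onto compound-containing plates.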

A short description of assay [3]: Cellular viability qHTS for adrenocortical cancer (ACC) cell line SW-13 (AID 1963989).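 Further: cells grown in serum-free medium with ITS supplement; on the % scale 0 is the no-effect control and ±100 the full control effect; nearly all actives have a fitted effect of over 65% in size.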 The settings on record: SW-13 ACC cells viability, CellTiter-Glo, 48 h; activity (max response): hits give low values. The method, boiled down: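 Luminescent ATP read-out (CellTiter-Glo, 20 min at room temperature) measured metabolically competent SW-13 cells after 48 h compound treatment. Final concentrations spanned up to 46 uM; bortezomib served as positive control.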

Assay [4] in a line: Cellular viability qHTS for adrenocortical cancer (ACC) cell line NCI-H295R (AID 1963990).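 Further: 0% = DMSO only wells and -100% = full killing with cytotoxic reference compound; nearly all actives have a fitted effect of over 60% in size.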 The settings on record: CellTiter-Glo ATP luminescence, 48 h; series mostly up to 46.1 µM. The method, boiled down: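 IC50 and maximal efficacy derive from four-parameter logistic modelling of titration curves, with reads scaled between DMSO-only wells (0%) and doxorubicin hydrochloride (100% inhibition). Compounds spanned up to 46 uM over 48 h.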

A short description of assay [5]: Viability qHTS for spleen associated tyrosine kinase inhibitor (SYKi) naive MV4-11 cells (AID 1963823). Further: nearly all actives have a fitted effect of over 40% in size. Further: potency means the concentration at half of the fitted maximal effect. The settings on record: MV4-11 AML viability, CellTiter-Glo luminescence, 72 h; series mostly up to 45 µM. The method, boiled down:
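SYKi-naive MV4-11 AML cells, 500 per well, were exposed to library compounds for 72 hr at 37 C, 5% CO2. Viability was then read by CellTiter-Glo luminescence after 10 min at room temperature.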

Inconclusive results are not listed. Calls of active or inactive are those of the source. The call rests on the fitted dose curve; in most records, active means well fitted curve in the direction sought with a large enough effect; inconclusive means small, poorly fitted or top-dose-only effect, or another doubt; inactive means no such curve, though single readings can be large; an effect the other way counts as inactive or inconclusive.

Chain of Cytochrome P450 3A7 (Homo sapiens) (P24462 whole entry, looked up): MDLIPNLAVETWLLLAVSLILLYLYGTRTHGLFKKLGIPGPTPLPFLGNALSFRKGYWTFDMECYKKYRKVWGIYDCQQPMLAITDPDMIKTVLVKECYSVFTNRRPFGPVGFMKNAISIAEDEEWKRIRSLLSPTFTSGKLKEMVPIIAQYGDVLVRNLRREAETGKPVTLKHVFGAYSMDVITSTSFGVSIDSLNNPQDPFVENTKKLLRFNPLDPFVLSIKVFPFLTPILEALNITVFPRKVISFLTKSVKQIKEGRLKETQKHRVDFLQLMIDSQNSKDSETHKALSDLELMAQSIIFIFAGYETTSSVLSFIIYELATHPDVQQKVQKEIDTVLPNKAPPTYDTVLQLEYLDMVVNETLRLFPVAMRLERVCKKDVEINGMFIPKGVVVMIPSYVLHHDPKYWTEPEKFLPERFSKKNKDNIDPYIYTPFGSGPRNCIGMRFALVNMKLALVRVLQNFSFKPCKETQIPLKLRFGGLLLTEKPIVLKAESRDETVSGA

`C#C[C@]1(O)CC[C@H]2[C@@H]3CCC4=CC(=O)CCC4=C3C=C[C@@]21CC`: the Potency result in assay [1], in assay [2] and in assay [4] was “inactive” in each case. The activity (max response) in assay [3] is 13.9% (inactive).

Regarding `C=CCC1=C(C)C(OC(=O)C2C(C=C(C)C)C2(C)C)CC1=O` (centres undefined), the Potency in assay [5] is 5450 nM (active).

As for `CC1Oc2cc3c(-c4c(O)cc(O)c5c(O)c6c(cc45)OC(C)C(C)C6=O)c(O)cc(O)c3c(O)c2C(=O)C1C` (centres undefined), the Potency in assay [5] was 5170 nM (active); in assay [2] it was 4610 nM (active).

With `CN(CC[C@H](N)CC(=O)N[C@H]1C=C[C@@H](n2ccc(N)nc2=O)O[C@@H]1C(=O)O)C(=N)N`, in assay [5], the viability (% of control) is 83.5% [at 9.25 µM] (inactive).

Consider `O=C(OC[C@H]1O[C@@H](Oc2ccc(O)cc2CO)[C@H](O)[C@@H](O)[C@@H]1O)c1ccccc1`, for which the Potency result in assay [5] and in assay [2] was “inactive” throughout.

For the molecule `COC(=O)C1(C)CCC(O)C2(C)c3cc(O)c(C(C)C)cc3C(O)C(OC(C)=O)C12` (centres undefined), the Potency entry in assay [5] and in assay [2] was “inactive” in each case.

`C[C@H]1O[C@@H](O[C@H]2CC[C@]3(C=O)C4CC[C@]5(C)[C@@H](C6=CC(=O)OC6)CC[C@]5(O)[C@@H]4CC[C@]3(O)C2)C[C@@H](O)[C@@H]1O` (some centres undefined): in assay [5], the Potency is 56.3 nM (active).

Consider `CO[C@@H]1[C@@H](O)[C@@H](O[C@H]2CC[C@]3(C=O)C4CC[C@]5(C)[C@@H](C6=CC(=O)OC6)CC[C@]5(O)[C@@H]4CC[C@H]3C2)O[C@@H](C)[C@H]1O[C@@H]1O[C@H](CO[C@@H]2O[C@H](CO)[C@@H](O)[C@H](O)[C@H]2O)[C@@H](O)[C@H](O)[C@H]1O` (some centres undefined), for which the Potency in assay [5] was 3900 nM (active); in assay [2], 1380 nM (active).

As to `CC1C/C=C/C(O)C(O)CC/C=C/c2cc(O)cc(O)c2C(=O)O1` (centres undefined), the values for the Potency in assay [5] and in assay [2] were 5700 nM (active) and 8050 nM (active), respectively.

As to `CN1C[C@@H]2CN(c3ccc(-c4ccccc4)nn3)C[C@@H]2C1`, the Potency result in assay [5] was “inactive”.

As for `CCCSP(=O)(OCC)SCCC`, in assay [5], the Potency is 16 nM (active).

In the case of `CN1CN(c2ccccc2)C2(CCN(CCCC(=O)c3ccc(F)cc3)CC2)C1=O`, the Potency result in assay [5] is “inactive”.

Consider `Nc1ncnc2c1ncn2[C@@H]1O[C@@H]2COP(O)(=S)O[C@H]2[C@H]1O` (some centres undefined), for which, in assay [5], the viability (% of control) is 76.1% [at 9.25 µM] (inactive). The viability, % of control in assay [2] was 81% [at 9.25 µM] (inactive).

Take `CC(=O)OC1CC(O)C(C)(C)C2CC(OC(C)=O)C3(C)C(CCC4(C)C(c5ccoc5)C(=O)C5OC543)C12C` (centres undefined): the Potency result in assay [5] is “inactive”.

As for `COC1CC(O[C@H]2CC[C@]3(C=O)C4CC[C@]5(C)[C@@H](C6=CC(=O)OC6)CC[C@]5(O)[C@@H]4CC[C@]3(O)C2)OC(C)C1O[C@@H]1O[C@H](CO)[C@@H](O)[C@H](O)[C@H]1O` (some centres undefined), in assay [5], the Potency was 86.2 nM (active).

With `CN1[C@H]2C[C@H](OC(=O)[C@H](CO)c3ccccc3)C[C@@H]1[C@@H](O)C2`, the Potency entry in assay [5] and in assay [2] was “inactive” each time.

As for `Cc1c(Cl)c(OCC(=O)N2CCN(C)CC2)nc2sc(C(=O)NC3CC3)c(N)c12`, the Potency entry in assay [5] and in assay [2] was “inactive” each time.

Regarding `O=C(O)P(=O)(O)O`, the Potency result in assay [5] and in assay [2] was “inactive” each time.

In the case of `C[C@@H]1Cc2c(Cl)cc(C(=O)N[C@@H](Cc3ccccc3)C(=O)O)c(O)c2C(=O)O1`, the Potency in assay [5] was 718 nM (active); in assay [2], 286 nM (active).

As for `COC1C(O)C(C)OC(OC2C(CO)O[C@@H](O[C@@H]3CC4CCC5C(CC[C@]6(C)[C@@H](C7=CC(=O)OC7)CC[C@]56O)[C@@]4(C)[C@H](O)C3)C(O)C2O)C1O` (some centres undefined), the figures for the Potency in assay [5] and in assay [2] were 385 nM (active) and 217 nM (active), respectively.

Take `COC1CC(OC2CCC3(C=O)C(CCC4C3CCC3(C)C(C5=CC(=O)OC5)CCC43O)C2)OC(C)C1O` (centres undefined): the Potency in assay [5] is 89.3 nM (active); in assay [2], 70.9 nM (active).

As to `CC[C@H]1C2CC3[C@@H]4N(C)c5ccccc5[C@]45C[C@@H]([C@H]2[C@H]5O)N3[C@H]1O`, the Potency result in assay [5] was “inactive”.

Turning to `Clc1ccc(CO/N=C(\Cn2ccnc2)c2ccc(Cl)cc2Cl)c(Cl)c1`, the Potency in assay [5] is 13300 nM (active); in assay [2], 9440 nM (active).

As for `CCN(CC)C(=O)[C@@H]1C=C2c3cccc4[nH]cc(c34)C[C@H]2N(C)C1`, in assay [5], the Potency is 28400 nM (active).

As to `COC[C@]12CN(C)C3C4[C@H](OC)[C@H]1C3(C(OC)C[C@H]2O)[C@H]1C[C@@]2(O)[C@H](OC(=O)c3ccccc3)[C@@H]1[C@]4(O)[C@@H](O)[C@@H]2OC` (some centres undefined), in assay [5], the Potency result is “inactive”.

Turning to `C=C1C[C@]2(O)[C@@]3(C)CCC(=O)C(C)(C)C3=C(O)C(=O)[C@@]2(C)[C@@H]2C(=O)O[C@@](C)(C(=O)OC)C(=O)[C@@]12C`, the Potency entry in assay [5] and in assay [2] was “inactive” throughout.

As to `CC1=CC(=O)[C@@H](O)[C@]2(C)C3[C@@H](O)[C@@H]4OC(=O)[C@@H]([C@H]4C)[C@]3(C)C(=O)C[C@@H]12` (some centres undefined), the results for the Potency in assay [5] and in assay [2] were 904 nM (active) and 1010 nM (active), respectively.

Regarding `C=CCN1CC[C@]23c4c5ccc(O)c4O[C@H]2[C@@H](O)CC[C@@]3(O)[C@H]1C5`, the Potency result in assay [5] and in assay [2] was “inactive” throughout.

As to `CO[C@H]1C[C@H](O[C@H]2CC[C@]3(CO)[C@H]4CC[C@]5(C)[C@@H](C6=CC(=O)OC6)CC[C@]5(O)[C@@H]4CC[C@]3(O)C2)O[C@H](C)[C@H]1O`, the Potency was 100 nM (active) in assay [5] and 63.2 nM (active) in assay [2].
